Measurements taken from the supplement of paper PMC11732987, “Enantioselective OTUD7B fragment discovery through chemoproteomics screening and high-throughput optimisation” (Communications Chemistry, 2025).

Experiments:
Experiment in all cases: log2 ratio of Biotin-Ahx-Ub-VS probe labelling (fragment/DMSO); higher = less target engagement (more negative = stronger competition), active = hit call of the paper (q ≤ 0.05, log2 ratio ≤ -1)
Conditions in all cases: compound concentration: 200 uM; treatment time: 3 h
ALG13 = target: T1, ALG13 (UniProt Q9NP73)
T1 sequence (whole entry): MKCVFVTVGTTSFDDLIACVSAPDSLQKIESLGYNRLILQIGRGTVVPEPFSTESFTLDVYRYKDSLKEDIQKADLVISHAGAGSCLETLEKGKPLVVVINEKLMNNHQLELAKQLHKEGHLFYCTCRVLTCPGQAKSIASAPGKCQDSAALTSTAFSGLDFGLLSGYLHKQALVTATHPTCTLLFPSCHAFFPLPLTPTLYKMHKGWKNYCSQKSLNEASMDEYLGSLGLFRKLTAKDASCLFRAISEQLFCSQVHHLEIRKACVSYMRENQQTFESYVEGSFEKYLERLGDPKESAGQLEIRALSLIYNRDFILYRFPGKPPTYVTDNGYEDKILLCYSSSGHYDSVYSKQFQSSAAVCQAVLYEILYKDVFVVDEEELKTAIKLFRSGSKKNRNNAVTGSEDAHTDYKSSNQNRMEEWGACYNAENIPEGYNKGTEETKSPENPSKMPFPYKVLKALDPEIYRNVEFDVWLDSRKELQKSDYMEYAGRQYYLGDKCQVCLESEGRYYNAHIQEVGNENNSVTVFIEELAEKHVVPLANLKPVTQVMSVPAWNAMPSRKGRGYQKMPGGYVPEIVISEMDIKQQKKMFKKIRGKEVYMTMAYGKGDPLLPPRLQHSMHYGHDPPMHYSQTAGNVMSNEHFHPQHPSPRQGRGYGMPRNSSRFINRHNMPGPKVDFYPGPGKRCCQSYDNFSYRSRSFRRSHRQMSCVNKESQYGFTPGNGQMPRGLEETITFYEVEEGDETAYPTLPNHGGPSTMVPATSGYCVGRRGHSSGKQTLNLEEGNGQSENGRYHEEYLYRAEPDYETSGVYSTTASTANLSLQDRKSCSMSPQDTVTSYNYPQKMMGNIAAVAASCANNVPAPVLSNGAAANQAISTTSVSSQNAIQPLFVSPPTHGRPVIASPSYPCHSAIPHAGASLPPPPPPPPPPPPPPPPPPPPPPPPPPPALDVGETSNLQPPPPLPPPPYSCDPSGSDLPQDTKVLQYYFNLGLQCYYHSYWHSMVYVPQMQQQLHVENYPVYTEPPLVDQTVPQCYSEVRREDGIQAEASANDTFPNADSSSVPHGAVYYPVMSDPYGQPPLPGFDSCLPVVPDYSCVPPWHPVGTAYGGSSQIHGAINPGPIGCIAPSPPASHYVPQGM
Summary of the method: (§1)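 Labelling with Biotin-Ahx-Ub-VS (0.5 µM final, 1 h) followed a 3 h triplicate treatment of HEK293T lysate (495 µg per sample, Tris/CHAPS/IGEPAL buffer with protease inhibitors) with fragment at 200 µM or vehicle. Labelled DUBs were NeutrAvidin-enriched, digested with LysC and trypsin, and run by diaPASEF LC-MS/MS. The values, average log2 fragment/vehicle ratios by unpaired t-test, come from global-median-normalised Spectronaut label-free quantities. Proteins with ≥2 unique peptides were used.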

ATXN3 = ATXN3 (UniProt P54252)
Summary of the method: as §1

BAP1 = target: T2, BAP1 (UniProt Q92560)
T2 sequence (whole entry): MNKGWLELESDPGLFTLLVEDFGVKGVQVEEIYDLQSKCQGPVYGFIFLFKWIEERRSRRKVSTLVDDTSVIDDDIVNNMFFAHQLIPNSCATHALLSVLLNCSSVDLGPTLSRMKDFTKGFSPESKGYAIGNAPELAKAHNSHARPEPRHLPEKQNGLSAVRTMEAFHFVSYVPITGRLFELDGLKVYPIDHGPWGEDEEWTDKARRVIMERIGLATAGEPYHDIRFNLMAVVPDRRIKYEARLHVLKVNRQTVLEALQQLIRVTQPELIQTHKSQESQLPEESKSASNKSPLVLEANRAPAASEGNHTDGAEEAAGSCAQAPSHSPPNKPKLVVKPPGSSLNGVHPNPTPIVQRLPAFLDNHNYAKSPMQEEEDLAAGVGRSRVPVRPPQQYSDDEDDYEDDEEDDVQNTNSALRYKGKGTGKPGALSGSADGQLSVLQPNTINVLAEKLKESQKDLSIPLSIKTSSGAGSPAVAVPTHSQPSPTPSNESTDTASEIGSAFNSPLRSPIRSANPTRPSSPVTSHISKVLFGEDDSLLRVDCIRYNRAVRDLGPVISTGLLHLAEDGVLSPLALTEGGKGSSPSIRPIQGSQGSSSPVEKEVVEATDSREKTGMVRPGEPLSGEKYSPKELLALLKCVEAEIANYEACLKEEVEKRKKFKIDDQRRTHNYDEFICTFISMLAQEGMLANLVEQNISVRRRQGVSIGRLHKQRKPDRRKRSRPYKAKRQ
Summary of the method: as §1

EIF3F = EIF3F (UniProt O00303)
Summary of the method: as §1

EIF3H = EIF3H (UniProt O15372)
Summary of the method: as §1

FAM105A = target: T3, FAM105A (UniProt Q9NUU6)
T3 sequence (whole entry): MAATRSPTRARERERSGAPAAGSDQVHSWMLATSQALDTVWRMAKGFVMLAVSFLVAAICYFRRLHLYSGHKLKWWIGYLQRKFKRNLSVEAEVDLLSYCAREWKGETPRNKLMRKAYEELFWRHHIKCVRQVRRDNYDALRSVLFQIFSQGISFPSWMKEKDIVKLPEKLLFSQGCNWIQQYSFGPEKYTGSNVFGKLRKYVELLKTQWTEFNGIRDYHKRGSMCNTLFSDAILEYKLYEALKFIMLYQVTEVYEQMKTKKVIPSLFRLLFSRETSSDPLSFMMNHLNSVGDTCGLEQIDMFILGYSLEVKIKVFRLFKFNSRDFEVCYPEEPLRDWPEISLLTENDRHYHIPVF
Summary of the method: as §1

OTUB1 = OTUB1 (UniProt Q96FW1)
Summary of the method: as §1

OTUD4 = target: T4, OTUD4 (UniProt Q01804)
T4 sequence (whole entry): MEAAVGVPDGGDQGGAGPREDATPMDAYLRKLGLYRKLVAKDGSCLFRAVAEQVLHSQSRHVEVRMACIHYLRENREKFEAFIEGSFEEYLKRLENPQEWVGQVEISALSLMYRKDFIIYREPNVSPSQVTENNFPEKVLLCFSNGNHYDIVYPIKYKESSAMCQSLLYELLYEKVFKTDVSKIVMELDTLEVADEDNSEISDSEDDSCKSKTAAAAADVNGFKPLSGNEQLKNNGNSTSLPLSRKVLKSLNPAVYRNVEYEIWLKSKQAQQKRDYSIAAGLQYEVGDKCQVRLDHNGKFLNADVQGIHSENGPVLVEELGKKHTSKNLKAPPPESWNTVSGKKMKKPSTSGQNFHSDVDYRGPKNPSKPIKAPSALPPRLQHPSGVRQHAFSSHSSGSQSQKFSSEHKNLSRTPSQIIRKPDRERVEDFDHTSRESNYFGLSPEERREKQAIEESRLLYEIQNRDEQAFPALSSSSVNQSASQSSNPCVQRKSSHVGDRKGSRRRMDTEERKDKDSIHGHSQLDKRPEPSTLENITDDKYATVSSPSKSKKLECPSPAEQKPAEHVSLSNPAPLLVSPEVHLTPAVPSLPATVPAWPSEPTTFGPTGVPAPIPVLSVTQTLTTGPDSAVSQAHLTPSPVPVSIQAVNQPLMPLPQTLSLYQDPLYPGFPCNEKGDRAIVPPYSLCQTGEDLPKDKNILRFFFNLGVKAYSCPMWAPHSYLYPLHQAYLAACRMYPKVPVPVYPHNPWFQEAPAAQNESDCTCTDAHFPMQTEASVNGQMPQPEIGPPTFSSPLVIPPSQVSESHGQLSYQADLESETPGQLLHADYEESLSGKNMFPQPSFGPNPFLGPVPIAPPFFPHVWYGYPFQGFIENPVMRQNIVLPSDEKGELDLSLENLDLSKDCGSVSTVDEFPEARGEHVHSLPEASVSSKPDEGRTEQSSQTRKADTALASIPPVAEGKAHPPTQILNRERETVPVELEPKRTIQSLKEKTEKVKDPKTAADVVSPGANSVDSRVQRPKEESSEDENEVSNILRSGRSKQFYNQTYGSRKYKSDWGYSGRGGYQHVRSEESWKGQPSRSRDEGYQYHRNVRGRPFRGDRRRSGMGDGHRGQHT
Summary of the method: as §1

OTUD5 = target: T5, OTUD5 (UniProt Q96G74)
T5 sequence (whole entry): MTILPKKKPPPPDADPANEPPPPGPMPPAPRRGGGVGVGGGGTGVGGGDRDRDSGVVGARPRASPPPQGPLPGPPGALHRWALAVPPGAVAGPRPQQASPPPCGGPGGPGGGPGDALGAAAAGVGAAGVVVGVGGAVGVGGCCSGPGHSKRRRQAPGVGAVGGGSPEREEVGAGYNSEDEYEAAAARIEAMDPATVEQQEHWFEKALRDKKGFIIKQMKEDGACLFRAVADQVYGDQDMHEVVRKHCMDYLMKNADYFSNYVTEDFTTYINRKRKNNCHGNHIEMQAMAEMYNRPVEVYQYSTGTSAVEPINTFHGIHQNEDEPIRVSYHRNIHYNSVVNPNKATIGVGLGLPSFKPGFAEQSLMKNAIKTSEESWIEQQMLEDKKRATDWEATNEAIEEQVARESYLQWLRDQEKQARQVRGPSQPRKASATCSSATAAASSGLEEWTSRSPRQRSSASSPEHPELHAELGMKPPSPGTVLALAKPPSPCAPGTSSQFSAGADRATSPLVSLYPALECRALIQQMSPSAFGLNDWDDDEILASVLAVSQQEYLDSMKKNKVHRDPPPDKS
Summary of the method: as §1

Measured: log2 ratio of Biotin-Ahx-Ub-VS probe labelling

Chain of EIF3H (O15372 whole entry): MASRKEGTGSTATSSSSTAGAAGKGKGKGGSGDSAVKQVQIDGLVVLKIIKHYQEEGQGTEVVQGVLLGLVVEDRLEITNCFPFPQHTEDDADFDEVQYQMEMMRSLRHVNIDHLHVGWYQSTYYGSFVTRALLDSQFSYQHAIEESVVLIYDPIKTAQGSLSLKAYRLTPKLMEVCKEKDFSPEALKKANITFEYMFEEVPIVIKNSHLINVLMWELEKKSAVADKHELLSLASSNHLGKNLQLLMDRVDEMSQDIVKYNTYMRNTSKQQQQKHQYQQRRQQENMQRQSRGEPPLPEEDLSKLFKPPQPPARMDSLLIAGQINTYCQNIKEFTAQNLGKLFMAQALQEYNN
Chain of ATXN3 (P54252 whole entry): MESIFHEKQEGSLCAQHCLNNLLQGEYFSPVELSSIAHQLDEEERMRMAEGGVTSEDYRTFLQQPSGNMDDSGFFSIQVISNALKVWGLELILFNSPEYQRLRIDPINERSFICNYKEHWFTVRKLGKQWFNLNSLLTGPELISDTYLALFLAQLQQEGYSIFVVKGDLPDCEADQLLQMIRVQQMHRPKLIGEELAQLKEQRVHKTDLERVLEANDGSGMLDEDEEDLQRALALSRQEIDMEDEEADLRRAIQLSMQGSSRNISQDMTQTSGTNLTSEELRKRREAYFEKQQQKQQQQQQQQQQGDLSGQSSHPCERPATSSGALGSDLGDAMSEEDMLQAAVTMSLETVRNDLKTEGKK
Chain of EIF3F (O00303 whole entry): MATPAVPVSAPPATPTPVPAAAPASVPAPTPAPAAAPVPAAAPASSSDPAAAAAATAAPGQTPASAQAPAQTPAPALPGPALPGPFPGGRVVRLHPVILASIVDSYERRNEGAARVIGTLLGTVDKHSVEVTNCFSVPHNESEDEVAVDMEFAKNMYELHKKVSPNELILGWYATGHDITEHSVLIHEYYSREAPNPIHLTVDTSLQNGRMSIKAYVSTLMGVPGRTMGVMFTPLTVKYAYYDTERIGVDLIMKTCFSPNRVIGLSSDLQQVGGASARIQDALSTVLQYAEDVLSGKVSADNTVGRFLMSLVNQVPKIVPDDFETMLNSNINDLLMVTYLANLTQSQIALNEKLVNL
Chain of OTUB1 (Q96FW1 whole entry): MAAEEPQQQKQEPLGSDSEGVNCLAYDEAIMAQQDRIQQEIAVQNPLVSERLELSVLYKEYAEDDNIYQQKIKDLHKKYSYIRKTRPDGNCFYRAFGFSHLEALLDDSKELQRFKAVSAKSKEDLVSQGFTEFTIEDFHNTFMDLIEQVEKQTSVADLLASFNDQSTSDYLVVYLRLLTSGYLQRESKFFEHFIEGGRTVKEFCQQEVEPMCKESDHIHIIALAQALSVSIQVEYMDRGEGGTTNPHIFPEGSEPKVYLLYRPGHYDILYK

O=C(CCl)Nc1nnc(CC(F)(F)F)o1
inactive: ALG13 -0.0296 | ATXN3 -0.129 | BAP1 -0.573 | EIF3F -0.0944 | EIF3H 0.23 | FAM105A 0.0181 | OTUB1 0.15 | OTUD4 -0.445 | OTUD5 -0.385
